NPR1 activator – GC-A stimulated cGMP production enhancers – HEK293 GC-A cells, cGMP TR-FRET, EC30 ANP, primary screen. 0% at EC30 ANP, 100% saturating ANP. activation, % at 10 µM. actives 0.14% (n = 370,000). Atrial natriuretic peptide receptor 1 (Homo sapiens), P16066; in the data active means activation above about 40%
GC-B act – human GC-B receptor activators, primary screen, HEK293 GC-B cells, cGMP TR-FRET, EC30 CNP; actives 0.11% (n = 370,000); 0% at EC30 CNP, 100% saturating CNP; Atrial natriuretic peptide receptor 2 (Homo sapiens), P20594; activation, % at 10 µM;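 active means activation at 10 µM reaching about 35% in either raw or pattern-adjusted values, limit read from the data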
Target sequence (P20594 whole entry, looked up): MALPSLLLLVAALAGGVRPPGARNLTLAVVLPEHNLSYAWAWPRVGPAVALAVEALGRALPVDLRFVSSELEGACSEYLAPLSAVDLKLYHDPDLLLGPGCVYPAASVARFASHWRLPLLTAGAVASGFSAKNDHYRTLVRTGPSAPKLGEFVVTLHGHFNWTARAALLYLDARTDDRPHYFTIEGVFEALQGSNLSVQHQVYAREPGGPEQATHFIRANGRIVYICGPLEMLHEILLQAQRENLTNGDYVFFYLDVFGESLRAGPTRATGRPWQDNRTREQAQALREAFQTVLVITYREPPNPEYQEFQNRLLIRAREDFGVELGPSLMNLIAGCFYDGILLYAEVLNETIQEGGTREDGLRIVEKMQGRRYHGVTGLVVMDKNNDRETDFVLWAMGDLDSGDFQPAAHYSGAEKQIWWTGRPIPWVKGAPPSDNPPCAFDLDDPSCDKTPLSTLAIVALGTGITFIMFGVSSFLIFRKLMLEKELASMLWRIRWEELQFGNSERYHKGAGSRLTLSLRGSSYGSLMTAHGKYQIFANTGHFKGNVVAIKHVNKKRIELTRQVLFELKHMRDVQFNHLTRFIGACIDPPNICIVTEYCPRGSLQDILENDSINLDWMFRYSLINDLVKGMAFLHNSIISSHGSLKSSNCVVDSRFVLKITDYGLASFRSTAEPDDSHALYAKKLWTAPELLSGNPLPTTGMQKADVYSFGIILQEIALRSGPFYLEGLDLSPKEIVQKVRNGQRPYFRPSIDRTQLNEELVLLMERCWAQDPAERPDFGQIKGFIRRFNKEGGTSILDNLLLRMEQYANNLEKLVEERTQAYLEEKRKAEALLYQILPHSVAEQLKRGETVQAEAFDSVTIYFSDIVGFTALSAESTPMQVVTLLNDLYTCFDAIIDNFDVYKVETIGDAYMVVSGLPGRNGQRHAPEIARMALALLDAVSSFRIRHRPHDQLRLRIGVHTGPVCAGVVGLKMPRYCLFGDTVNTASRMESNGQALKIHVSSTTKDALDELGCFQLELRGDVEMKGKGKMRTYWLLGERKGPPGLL
APOBEC3G inh – APOBEC3G DNA deaminase inhibitors, primary screen, biochemical, fluorescence, single-stranded DNA substrate, uHTS | inhibition, % at 20 µM | actives 0.28% (n = 330,000) | recombinant A3G, ssDNA deamination FAM/TAMRA fluorescence;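 active means inhibition of at least 40% at 20 µM, with no more than 30% in the related APOBEC3A deaminase screen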;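 further: plate controls were DMSO wells with A3G for no effect and wells lacking A3G enzyme for full effect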
FAS-TE inh – FAS thioesterase domain inhibitors, primary screen, biochemical, fluorescence intensity, uHTS; inhibition, % at 15 µM; Fatty acid synthase (Homo sapiens), P49327; recombinant FAS-TE, OMFH fluorogenic substrate, fluorescence endpoint; actives 0.67% (n = 360,000);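 active means compounds whose normalised, plate-corrected inhibition of enzyme fluorescence in the single-dose primary screen is 50% or more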;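 further: 0% = DMSO with enzyme and 100% = substrate without enzyme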
A3A deaminase – APOBEC3A ssDNA deaminase inhibitors, primary screen, selectivity assay for APOBEC3G inhibitor project, biochemical, FAM/TAMRA oligo cleavage fluorescence | AID 493011, 2011 | DNA dC->dU-editing enzyme APOBEC-3A (Homo sapiens), P31941 | actives 0.41% (n = 330,000) | inhibition, % at 20 µM | recombinant A3A, FAM/TAMRA ssDNA deamination fluorescence;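 active means at least 40% inhibition at 20 µM here, with at most 30% in a related deaminase screen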;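 further: plate controls were A3A with DMSO for no effect and wells lacking A3A enzyme for full effect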
* marks the source's active call; other numbers are inactive results; / = no result shown. In the library only some 1.4% were active in any assay of this set; here they are far more common.

SMILES | NPR1 activator | GC-B act | APOBEC3G inh | FAS-TE inh | A3A deaminase
COc1ccc(-c2nnc(SCC(=O)Nc3ccc(C)cc3)n2C)cc1 | 2.5 | 1.7 | -3.7 | -2.9 | -0.7
CCS(=O)(=O)c1ncc(Cl)c(C(=O)Nc2ccc(S(=O)(=O)N(C)c3ccccc3)cc2)n1 | 62.0* | 40.9* | 2.6 | 47.3 | 2.0
CC(C)(C)NC(=O)C[C@H]1C[C@H](C(=O)N2CCOCC2)[C@@]2(CCC3CCCC3)c3[nH]c4ccc(Cl)cc4c3CCN2C1=O | / | / | -1.1 | 89.3* | 1.9
COC[C@H]1CCCN1c1cccc2c1S(=O)(=O)N(C1CC1)CC[C@@H](C)O2 | 2.0 | -0.4 | / | / | /
O=c1c(Cl)cc(Cl)nn1-c1ccccc1 | 46.6* | 1.2 | 3.7 | -6.0 | 1.3
CCCN1CCS(=O)(=O)N(Cc2cn(Cc3ccc(F)cc3)nn2)C(C(=O)OC)C1 (stereo not drawn) | -0.6 | 7.2 | / | / | /
CCOC(=O)c1c(-c2ccc(C)o2)csc1NC(=S)NC(=O)c1ccccc1Br | 17.5 | 37.1* | -7.1 | 30.6 | -3.4
COc1ccccc1-c1cc(C(F)(F)F)nc(S(=O)(=O)CCCC(=O)NCc2ccc(F)cc2)n1 | 74.5* | 12.2 | -4.1 | 26.7 | -4.3
O=C(OCc1ccccc1Cl)c1cc([N+](=O)[O-])ccc1N1CCOCC1 | -10.9 | 1.4 | -1.5 | 36.0 | 15.2
Cc1ccc([C@@H]2C[C@H]3[C@@H](CN2S(=O)(=O)c2ccc(C)cc2)C(=O)C[C@@H](c2ccccc2)N3S(=O)(=O)c2ccc(C)cc2)cc1 | 6.1 | 5.8 | / | 30.7 | /
O=C(CCSc1ccccn1)c1ccccc1 | 51.6* | 4.3 | 1.8 | -4.5 | -5.5
COC(=O)[C@]12C[C@H](CC(=O)N3CCSCC3)C(=O)N(CCC3=CCCCC3)C1=C[C@H](C1CCCC1)O[C@@H]2C | -7.2 | -0.8 | / | / | /
CCC[C@H]1[C@@H](OC(=O)NC(CC)CC)CC[C@@]23CCCN2C(=O)CCC[C@@H]13 | -4.1 | -3.8 | / | / | /
Cc1cccn2c(=O)c(/C=C(\C#N)C(=O)NCc3ccco3)c(N3CCOCC3)nc12 | -1.5 | -4.4 | -0.6 | 10.2 | 1.5
O=C1CCCC2=C1[C@@]1(O[C@H]3C=CC=CN23)C(=O)N(c2ccccc2)c2ccccc21 | 0.9 | -2.9 | / | / | /
CCc1nnc(NS(=O)(=O)c2ccc(NC(=S)NC(=O)/C=C/c3ccc(C(C)C)cc3)cc2)s1 | / | / | -6.9 | 51.0* | -3.9
C=CCN(CC#Cc1ccccn1)Cc1ccc(OC)cc1OC | -9.2 | -3.1 | / | / | /
COc1ccc(/C=C2\Sc3ccc(C(=O)NC4CC4)cc3N(C)C2=O)cc1OC | 29.5 | 38.7* | -1.6 | 4.2 | -0.4
CC(C)(C)OC(=O)CN1C(=O)S/C(=C\c2ccc(-c3cccc(C(=O)O)c3)o2)C1=O | / | / | -11.2 | / | 45.0*
C=CCn1c(Cc2cccs2)nnc1SCC(=O)Nc1ccc(C)cc1 | -7.1 | 0.1 | / | / | /
CC(=O)Nc1ccc(Nc2nc(C)c([N+](=O)[O-])c(Nc3ccc(NC(C)=O)cc3)n2)cc1 | 33.1 | 38.1* | -7.3 | -4.3 | -3.8
c1nc(NCC2CCCCO2)c2cc(-c3ccc4c(c3)OCO4)ccc2n1 (stereo not drawn) | 4.2 | 0.5 | / | / | /
CCCCNC(=O)NCCCN1CCN(c2ccc(F)cc2)CC1 | 2.7 | 2.2 | / | / | /
Cc1cccc([C@@H]2[C@@H]3C(=O)N(Cc4ccccc4)C(=O)[C@@H]3[C@]3(Cc4ccc(Cl)cc4)C(=O)N(c4ccc(Br)cc4)C(=O)N23)c1 | -2.7 | -4.4 | -1.7 | 90.3* | -2.0
Cc1c(NS(=O)(=O)c2cccc(C(=O)OCC(=O)c3ccc(Cl)cc3)c2)c(=O)n(-c2ccccc2)n1C | 61.1* | -2.2 | / | 19.2 | /
SMILES | NPR1 activator | GC-B act | APOBEC3G inh | FAS-TE inh | A3A deaminase
C=CCN1[C@@H](Cc2ccccc2)COc2cccc(N3CCCC3)c2S1(=O)=O | -2.7 | -9.1 | / | / | /
O=C(COC(=O)c1cc([N+](=O)[O-])ccc1NCCO)Nc1cccnc1Cl | 55.9* | 57.1* | -1.9 | 30.9 | -0.6
COc1ccc(S(=O)(=O)N2CCOCC2)cc1N=Nc1sc(N)nc1-c1ccccc1 | 55.3* | 44.5* | -1.3 | -7.6 | 1.4
CCn1c(-c2ccc3ncccc3c2)n[nH]c1=S | 2.1 | -4.6 | 39.6 | -5.6 | -4.8
O=C(NN1C(=O)C2C(c3ccccc3)C=CC(c3ccccc3)C2C1=O)c1ccccc1 (stereo not drawn) | -1.9 | 4.1 | -8.8 | 35.6 | -1.8
COc1ccc(-c2csc(NC(C)c3nc4cc(C(=O)NCCCO)ccc4n3Cc3ccc(C)cc3)n2)cc1 (stereo not drawn) | 35.0 | 46.6* | -7.1 | 13.8 | -4.4
CCC(NC(=O)Cc1cccs1)c1ccccc1 (stereo not drawn) | 0.7 | 68.3* | -4.0 | -2.7 | -2.5
COc1ccc(/C=C/S(=O)(=O)NCc2ccc(F)cc2)c(CNC(=O)OC(C)(C)C)c1 | -6.2 | -3.0 | / | / | /
O=C(CSCc1ccccc1)N/N=C/c1ccc(OCC(=O)N2CCCCC2)cc1 | 1.8 | -5.3 | / | -14.7 | /
O=[N+]([O-])c1cc(/C=N/NC(=S)Nc2ccccc2Cl)ccc1Cl | 57.8* | -4.8 | -3.1 | 13.2 | 0.7
O=C1[C@H]2[C@@H](c3ccc(F)cc3)N3C(=O)N(c4ccccc4)C(=O)[C@@]3(Cc3ccc(Cl)cc3)[C@H]2C(=O)N1C1CCCCC1 | -9.0 | -10.1 | -10.8 | 93.6* | -0.9
Cc1cccc(N(CC(=O)NC2CCCC2)C(=O)c2nsc(Cl)c2Cl)c1C | -17.5 | -9.6 | -7.5 | 8.8 | -1.4
CCC(=O)Nc1ccc2c(c1)C(=O)N(C)[C@@H]1CC[C@@H](CC(=O)NCc3ccc(OC)cc3)O[C@H]1CO2 | 3.3 | 4.5 | / | / | /
COc1cc(C(=O)N2CCNCC2)cc(OC)c1OC | -2.0 | -1.3 | -1.3 | -2.4 | -6.3
COc1ccc2cc(/C=C3\SC(=S)NC3=O)c(N3CCOCC3)nc2c1 | 8.2 | -7.2 | -8.1 | 37.3 | -3.9

Screening results as filed in PubChem BioAssay.
